Measurements published in PubChem BioAssay (NCI).
This is part of a sample that, as a whole, favours compounds with a hit. Of some 83,000 tested, about 20% had one in any assay.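 Method: cells in 96-well plates; compound added at one concentration; 48 h incubation; percent growth measured; values under 10 scored active.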 Active and inactive are the calls of the source.

The molecules below were run on MOLT-4 leukemia (assay: NCI-60 one-dose screen, 48 h (100 = growth as untreated, 0 = no growth, -100 = all killed)). Conditions: 10 µM.

Structure (SMILES)	growth
O=C(CSc1ccc(-c2ccc(Cl)cc2)nn1)Nc1ccc(Cl)c(C(F)(F)F)c1	11% (inactive)
COc1cc(/C=N/NC(=O)c2ccc3nc(-c4ccc(Cl)cc4)[nH]c3c2)cc(OC)c1OC	3.96% (active)
COc1cnc2c(c1)C(=O)c1c-2n(CCCNCCO)c(=O)c2cc(OC)c(OC)cc12	12.8% (inactive)
O=C(CSc1nnc(-c2c[nH]c3ccccc23)n1-c1ccccc1)Nc1ccc(C(=O)/C=C/c2cccc([N+](=O)[O-])c2)cc1	78% (inactive)
NC1=NC(c2ccccc2Cl)N=C(Nc2nn[nH]n2)N1 (configuration not stated)	124% (inactive)
O=C1NC(=NC23CC4CC(CC(C4)C2)C3)N/C1=C\c1ccc2ncccc2n1	-10.9% (active)
COc1cccc(/C=C2\N=C(C)N(CCc3ccc(S(N)(=O)=O)cc3)C2=O)c1	97.8% (inactive)
CC1(C)[C@@H](NCO)CC[C@]2(C)[C@H]3C(=O)C=C4[C@@H]5C[C@](C)(CO)CC[C@]5(C)CC[C@@]4(C)[C@]3(C)CC[C@@H]12	16.5% (inactive)
CN1CCN(Cc2ccc(NC(=O)c3cncc(C#Cc4cnc5ccc(N[C@H]6CCOC6)nn45)c3)cc2C(F)(F)F)CC1	-9.84% (active)
N#Cc1c(NC(=O)c2ccc(C(F)(F)F)cc2C(F)(F)F)sc2c1CCC(=O)C2	-16% (active)
COc1ccccc1[C@H]1C(C(=O)c2ccc(O)cc2)C2(N[C@@H]1c1ccccc1)C(=O)Nc1ccc(Br)cc12 (some centres not stated)	-9.09% (active)
CN(CCF)c1ccc(/C=C/C(=O)c2ccc(N)cc2O)cc1	58% (inactive)
N#Cc1c(NC(=O)c2cccc(C(F)(F)F)c2)sc2c1CCC(O)=C2	25.9% (inactive)
O=C(CNc1nc(-c2ccccc2)cs1)Nc1cccc([N+](=O)[O-])c1	0.799% (active)
O=C1Nc2cc(Cl)ccc2/C1=C/c1ccc(OCc2ccc(Br)cc2F)cc1	10.3% (inactive)
COc1cc2c(cc1OC)CN(CCCCOc1cc(O)c3c(=O)cc(-c4ccccc4)oc3c1)CC2	20.2% (inactive)

Structure (SMILES)	growth
CCCn1c(=O)c2[nH]c(-c3ccc(OCc4nc5ccc(C#N)cc5[nH]4)cc3)nc2n(CCC)c1=O	75.6% (inactive)
O=c1[nH]c2ccc(Cl)cc2cc1CSc1ccc(Nc2nccc(-c3ccc4ccccc4c3)n2)cc1	80.5% (inactive)
COc1cc(C2CC(c3ccc(C)cc3)=Nc3c(N)nc(N)nc3N2)ccc1Oc1nc(Nc2ccc(F)cc2)nc(N(C)C)n1 (configuration not stated)	13.2% (inactive)
COc1cc2c3c(n(CCCNC(C)C)c(=O)c2cc1OC)-c1nc2c(cc1C3=O)OCO2	-1.94% (active)
CC(=O)NNc1ccc2nnc(-c3ccc(Br)cc3)n2n1	92.3% (inactive)
COc1cc(OC(F)(F)F)ccc1C(=O)Nc1sc2c(c1C#N)CCC(=O)C2	90.8% (inactive)
COc1ccc(CN2[C@@H](C(=O)NCc3ccc(C(=O)NO)cc3)Cc3c([nH]c4ccccc34)[C@@H]2C)cc1	11.3% (inactive)
Cc1cccc2cc(-c3cc(-c4ccccc4)nc(=S)[nH]3)c(Cl)nc12	43.6% (inactive)
O=C(c1ccc([N+](=O)[O-])c([N+](=O)[O-])c1O)n1[nH]c(=O)c2ccccc2c1=O	36.3% (inactive)
COc1ccc(-c2cc(-c3cc(C(=O)c4ccccc4)n4ccc(C)cc34)nc(N)c2C#N)cc1	93.8% (inactive)
COc1ccc(C=CC(=O)c2ccc(-n3c(C)nc4c(cnn4-c4ccccc4)c3=O)cc2)cc1	44.7% (inactive)
CC1=N/C(=C\c2ccc(N(C)C)cc2)C(=O)N1CCc1ccc(S(N)(=O)=O)cc1	93.6% (inactive)
CC(C)(C)Nc1nc2cc(Cl)c(Cl)cc2nc1S(C)(=O)=O	-3.12% (active)
CO[C@H]1CSS[C@@H]1Cn1nc(-c2ccc(Oc3ccccc3)cc2)c2c(N)ncnc21	-20.6% (active)
COc1cccc(-c2ccc(/C=N/NC(=O)c3[nH]c4ccc(Br)cc4c3-c3ccccc3)o2)c1	1.31% (active)
COc1ccc(-c2cc(-c3cc(C(=O)c4ccc(Br)cc4)n4ccc(C)cc34)nc(N)c2C#N)cc1	101% (inactive)
